Laboratory results: PubChem BioAssay (EPA / NIEHS)
Active and inactive are the calls of the source. The calls were made as follows: active = hit-call score of the fitted dose curve at least 0.9, where 1 is the maximum; inactive = score below 0.9.

What was measured:
Conditions in all cases: mRNA level, 48 h; actives raise or lower the signal
[1] = read-out: Insulin-like growth factor-binding protein 1 (IGFBP1), IGFBP1 (gene 3484); experiment: LTEA_HepaRG_IGFBP1: Life Technologies and Expression Analysis (LTEA) Assay for Insulin-like growth factor-binding protein 1 (IGFBP1) using HepaRG (AID 2283508)
Summary of the method: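 qRT-PCR mRNA read-out (TaqMan, Fluidigm array), normalised to three housekeeping genes; HepaRG cells, 48 h exposure, 8-pt half-log series from 100 uM, 0.5% DMSO vehicle; bidirectional curve fit vs DMSO baseline.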

[2] = read-out: Interleukin 6 (IL6), IL6 (gene 3569); experiment: LTEA_HepaRG_IL6: Life Technologies and Expression Analysis (LTEA) Assay for Interleukin 6 (IL6) using HepaRG (AID 2283509)
Summary of the method: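 Transcript levels, normalized to three housekeeping genes, were quantified by qRT-PCR after 48 h chemical treatment of HepaRG cells. Eight-point half-log series from 100 uM in 0.5% DMSO, duplicates. Fitted both directions against DMSO baseline.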

[3] = read-out: Interleukin 6 Receptor (IL6R), IL6R (gene 3570); experiment: LTEA_HepaRG_IL6R: Life Technologies and Expression Analysis (LTEA) Assay for Interleukin 6 Receptor (IL6R) using HepaRG (AID 2283510)
Summary of the method: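 Cells were thawed, plated and cultured 48 h, then medium was changed to serum-free induction medium. Chemicals were added in duplicate (100 uM top, half-log steps, 0.5% DMSO) for 48 h. Lysates were analyzed by qRT-PCR for IL6R expression.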

[4] = read-out: Potassium channel subfamily K member 1 (KCNK1), KCNK1 (gene 3775); experiment: LTEA_HepaRG_KCNK1: Life Technologies and Expression Analysis (LTEA) Assay for Potassium channel subfamily K member 1 (KCNK1) using HepaRG (AID 2283511)
Summary of the method: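 KCNK1 transcript measured by TaqMan qRT-PCR against three housekeeping genes, after HepaRG cells were treated 48 h with eight half-log concentrations (top 100 uM, 0.5% DMSO). Curves fitted bidirectionally relative to vehicle.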

[5] = read-out: Keratin 19 (KRT19), KRT19 (gene 3880); experiment: LTEA_HepaRG_KRT19: Life Technologies and Expression Analysis (LTEA) Assay for Keratin 19 (KRT19) using HepaRG (AID 2283512)
Summary of the method: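 HepaRG, 48 h chemical exposure, 8-pt half-log CRC from 100 uM, 0.5% DMSO vehicle, duplicates. Readout: TaqMan qRT-PCR of KRT19 mRNA, housekeeping-normalized (ACTB/GAPDH/POLR2A). Bidirectional fit vs DMSO baseline.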

[6] = read-out: JUN Transcription Factor, JUN (gene 3725); experiment: LTEA_HepaRG_JUN: Life Technologies and Expression Analysis (LTEA) Assay for JUN Transcription Factor using HepaRG (AID 2283513)
Summary of the method: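 Read-out is JUN transcript level by TaqMan qRT-PCR, normalized to ACTB, GAPDH and POLR2A, after 48 h chemical treatment of HepaRG cells. Concentration-response spanned eight half-log points up to 100 uM in 0.5% DMSO.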

[7] = read-out: Lipase C (LIPC), LIPC (gene 3990); experiment: LTEA_HepaRG_LIPC: Life Technologies and Expression Analysis (LTEA) Assay for Lipase C (LIPC) using HepaRG (AID 2283514)
Summary of the method: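 LIPC expression was quantified by qRT-PCR against three housekeeping genes (ACTB, GAPDH, POLR2A). Differentiated human HepaRG cells received eight half-log doses (top 100 uM, 0.5% DMSO) in duplicate for 48 h; fitting bidirectional relative to DMSO.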

[8] = read-out: Lipoprotein lipase (LPL), LPL (gene 4023); experiment: LTEA_HepaRG_LPL: Life Technologies and Expression Analysis (LTEA) Assay for Lipoprotein lipase (LPL) using HepaRG (AID 2283515)
Summary of the method: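 LPL transcript levels quantified by TaqMan qRT-PCR against three housekeeping genes after 48 h chemical treatment of HepaRG cells. Eight-point half-log series from 100 uM in 0.5% DMSO, tested in duplicate; bidirectional fitting versus vehicle.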

[9] = read-out: MicroRNA 122 (MIR122), gene 406906; experiment: LTEA_HepaRG_MIR122: Life Technologies and Expression Analysis (LTEA) Assay for MicroRNA 122 (MIR122) using HepaRG (AID 2283516); also: the transcript read is the microRNA miR-122
Summary of the method: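 Human liver HepaRG cultures receive test chemicals for 48 h at eight half-log concentrations from 100 uM. Expression is quantified by qRT-PCR with ACTB/GAPDH/POLR2A normalization and fitted bidirectionally against 0.5% DMSO.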

[10] = read-out: matrix metalloproteinase-10 (MMP10), MMP10 (gene 4319); experiment: LTEA_HepaRG_MMP10: Life Technologies and Expression Analysis (LTEA) Assay for matrix metalloproteinase-10 (MMP10) using HepaRG (AID 2283517)
Summary of the method: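 Expression measured by TaqMan qRT-PCR with ACTB/GAPDH/POLR2A normalisation after 48 h chemical exposure of HepaRG cells. Eight half-log concentrations, top 100 uM, 0.5% DMSO vehicle, duplicates; gain or loss fitted against vehicle.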

MYC, MYC (gene 4609) = experiment: LTEA_HepaRG_MYC: Life Technologies and Expression Analysis (LTEA) Assay for MYC using HepaRG (AID 2283518)
Summary of the method: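 qRT-PCR read-out of MYC transcript (Fluidigm TaqMan, housekeeping-normalized) after 48 h chemical exposure of HepaRG cells; eight concentrations, top 100 uM, half-log steps. Bidirectional curve fitting against 0.5% DMSO vehicle baseline.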

[11] = read-out: matrix metalloproteinase-3 (MMP3), MMP3 (gene 4314); experiment: LTEA_HepaRG_MMP3: Life Technologies and Expression Analysis (LTEA) Assay for matrix metalloproteinase-3 (MMP3) using HepaRG (AID 2283519)
Summary of the method: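 Fluidigm-based TaqMan qRT-PCR, normalized to ACTB, GAPDH and POLR2A and fitted bidirectionally versus 0.5% DMSO, measured transcript levels. Treatment: duplicate 48 h exposures of HepaRG cells, ~100,000/well, to eight half-log concentrations topping at 100 uM.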

[12] = read-out: Paternally Expressed 10 (PEG10), PEG10 (gene 23089); experiment: LTEA_HepaRG_PEG10: Life Technologies and Expression Analysis (LTEA) Assay for Paternally Expressed 10 (PEG10) using HepaRG (AID 2283520)
Summary of the method: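 Human HepaRG cultures are dosed for 48 h across an eight-point half-log series starting at 100 uM, with 0.5% DMSO as vehicle and baseline. Gain or loss of PEG10 transcript is measured by qRT-PCR and fitted in both directions.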

[13] = read-out: Protein phosphatase 2A (PPP2R4), PTPA (gene 5524); experiment: LTEA_HepaRG_PPP2R4: Life Technologies and Expression Analysis (LTEA) Assay for Protein phosphatase 2A (PPP2R4) using HepaRG (AID 2283522)
Summary of the method: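 Cells were plated, cultured 48 h, switched to serum-free induction medium, then dosed for 48 h (8 points, max 100 uM, 0.5% DMSO). RNA was isolated and PPP2R4 expression measured by TaqMan qRT-PCR.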

[14] = read-out: Phosphatase and tensin (PTEN), PTEN (gene 5728); experiment: LTEA_HepaRG_PTEN: Life Technologies and Expression Analysis (LTEA) Assay for Phosphatase and tensin (PTEN) using HepaRG (AID 2283523)
Summary of the method: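 Read-out: TaqMan qRT-PCR of PTEN transcript, normalized to three housekeeping genes, fitted in both directions against 0.5% DMSO. Differentiated human HepaRG cultures received chemicals for 48 h, eight-point half-log series topping at 100 uM.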

[15] = read-out: solute carrier (SLC22A1), SLC22A1 (gene 6580); experiment: LTEA_HepaRG_SLC22A1: Life Technologies and Expression Analysis (LTEA) Assay for solute carrier (SLC22A1) using HepaRG (AID 2283524)
Summary of the method: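 Transcript level of SLC22A1 quantified by qRT-PCR (normalized to three housekeeping genes) after 48 h chemical exposure of HepaRG cells, eight concentrations up to 100 µM, half-log steps, 0.5% DMSO vehicle. Gain or loss relative to DMSO fitted bidirectionally.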

[16] = read-out: Pyruvate Dehydrogenase Kinase 4 (PDK4), PDK4 (gene 5166); experiment: LTEA_HepaRG_PDK4: Life Technologies and Expression Analysis (LTEA) Assay for Pyruvate Dehydrogenase Kinase 4 (PDK4) using HepaRG (AID 2283525)
Summary of the method: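 Readout is qRT-PCR of PDK4 transcript, normalized to three housekeeping genes, with bidirectional fitting against 0.5% DMSO vehicle. Differentiated HepaRG cells were treated 48 h in serum-free induction medium, duplicate wells, eight-point half-log series topping at 100 uM.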

[17] = read-out: NAD(P)H dehydrogenase [quinone] 1 (NQO1), NQO1 (gene 1728); experiment: LTEA_HepaRG_NQO1: Life Technologies and Expression Analysis (LTEA) Assay for NAD(P)H dehydrogenase [quinone] 1 (NQO1) using HepaRG (AID 2283526)
Summary of the method: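 Transcript induction or suppression is quantified by qRT-PCR in human HepaRG liver cells dosed for 48 hours. Eight half-log concentrations topping at 100 uM are used, with 0.5% DMSO as vehicle and baseline.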

[18] = read-out: Nuclear factor erythroid 2-related factor 2 (Homo sapiens) (UniProt Q16236); experiment: LTEA_HepaRG_NFE2L2: Life Technologies and Expression Analysis (LTEA) Assay for Nuclear factor erythroid 2-related factor 2 (NFE2L2) Transcription Factor using HepaRG (AID 2283527);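 also: TaqMan qRT-PCR transcript level normalised to ACTB GAPDH and POLR2A housekeeping genes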
Summary of the method: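 NFE2L2 transcript level was read by qRT-PCR (housekeeping ACTB/GAPDH/POLR2A normalisation) after 48 h chemical treatment of HepaRG in serum-free induction medium. Duplicate 8-point half-log curves, top 100 uM, 0.5% DMSO vehicle; up- or down-regulation fitted against vehicle.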

[19] = read-out: Nuclear factor NF-kappa-B p105 subunit (Homo sapiens) (UniProt P19838); experiment: LTEA_HepaRG_NFKB1: Life Technologies and Expression Analysis (LTEA) Assay for Nuclear Factor Kappa B Subunit 1 (NFKB1) using HepaRG (AID 2283521);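 also: TaqMan qRT-PCR transcript normalised to ACTB GAPDH and POLR2A housekeeping genes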
Summary of the method: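 Differentiated human HepaRG cells in serum-free induction medium with 0.5% DMSO were exposed for 48 h to eight half-log concentrations, top 100 uM, in duplicate. NFKB1 mRNA measured by Fluidigm TaqMan qRT-PCR, normalised to ACTB, GAPDH and POLR2A; bidirectional fit versus DMSO.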

Measured: outcome

Nuclear factor erythroid 2-related factor 2 (Homo sapiens), sequence (Q16236 whole entry, looked up): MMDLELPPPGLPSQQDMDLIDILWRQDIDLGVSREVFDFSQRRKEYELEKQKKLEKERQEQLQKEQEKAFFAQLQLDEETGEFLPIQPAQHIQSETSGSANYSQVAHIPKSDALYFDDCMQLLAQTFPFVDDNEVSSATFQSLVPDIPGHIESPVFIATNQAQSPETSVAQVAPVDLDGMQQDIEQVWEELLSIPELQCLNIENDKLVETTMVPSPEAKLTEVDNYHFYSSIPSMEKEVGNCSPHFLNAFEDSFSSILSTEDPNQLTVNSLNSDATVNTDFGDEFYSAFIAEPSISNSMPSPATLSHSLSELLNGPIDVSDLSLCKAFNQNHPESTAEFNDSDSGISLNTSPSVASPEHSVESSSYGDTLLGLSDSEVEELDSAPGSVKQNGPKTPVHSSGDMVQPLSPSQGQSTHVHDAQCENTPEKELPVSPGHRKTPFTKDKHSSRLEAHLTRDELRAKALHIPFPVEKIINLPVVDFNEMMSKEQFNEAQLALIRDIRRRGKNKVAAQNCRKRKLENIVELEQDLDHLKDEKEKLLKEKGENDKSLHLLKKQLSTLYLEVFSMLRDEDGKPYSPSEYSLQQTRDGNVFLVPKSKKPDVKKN
Nuclear factor NF-kappa-B p105 subunit (Homo sapiens), sequence (P19838 whole entry, looked up): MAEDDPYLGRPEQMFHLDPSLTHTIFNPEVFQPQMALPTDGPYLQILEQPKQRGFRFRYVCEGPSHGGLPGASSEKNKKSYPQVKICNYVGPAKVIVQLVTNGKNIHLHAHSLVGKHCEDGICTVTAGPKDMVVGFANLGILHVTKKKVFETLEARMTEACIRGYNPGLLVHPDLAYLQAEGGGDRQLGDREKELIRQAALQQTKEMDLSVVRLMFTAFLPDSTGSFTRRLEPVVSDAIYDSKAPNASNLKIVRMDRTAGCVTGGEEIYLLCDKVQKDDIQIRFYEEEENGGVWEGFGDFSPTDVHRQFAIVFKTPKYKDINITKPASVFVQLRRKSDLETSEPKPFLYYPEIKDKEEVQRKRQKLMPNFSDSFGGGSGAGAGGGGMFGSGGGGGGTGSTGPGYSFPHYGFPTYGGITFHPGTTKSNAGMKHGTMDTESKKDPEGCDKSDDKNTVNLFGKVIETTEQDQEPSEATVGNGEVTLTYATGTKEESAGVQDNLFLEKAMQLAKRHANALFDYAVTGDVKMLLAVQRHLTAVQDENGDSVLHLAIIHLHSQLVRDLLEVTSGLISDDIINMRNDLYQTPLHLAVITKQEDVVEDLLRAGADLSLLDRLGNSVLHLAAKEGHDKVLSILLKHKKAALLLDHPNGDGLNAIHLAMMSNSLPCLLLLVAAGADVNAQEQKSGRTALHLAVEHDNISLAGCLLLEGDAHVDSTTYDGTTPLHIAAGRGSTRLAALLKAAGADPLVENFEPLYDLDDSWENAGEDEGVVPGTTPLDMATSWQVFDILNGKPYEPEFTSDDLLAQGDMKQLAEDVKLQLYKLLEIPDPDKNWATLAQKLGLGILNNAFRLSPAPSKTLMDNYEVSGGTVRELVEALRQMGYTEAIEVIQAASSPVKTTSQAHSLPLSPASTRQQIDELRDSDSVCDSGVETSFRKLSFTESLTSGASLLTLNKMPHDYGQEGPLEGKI

Cc1cc(C)c(O)c(C)c1
not listed: [19]
inactive: all other assays above

O=c1c(-c2ccc(O)cc2)coc2cc(O)ccc12
not listed: [11] | [19]
inactive: all other assays above

CCCCCCC(=O)O
not listed: [19]
inactive: all other assays above

Oc1cccc(O)c1
inactive: all assays above

c1ccc2c(c1)Cc1ccccc1-2
not listed: [4] | [19]
inactive: all other assays above

O=C(OCCOCCOC(=O)c1ccccc1)c1ccccc1
not listed: [4]
inactive: all other assays above
